B1: CTTA (dsDNA)
DNA 1: GCTATCTAGTGCTCAGTACGCACTGCTTAAGGAAACTTCTGGCAGGACCAGGTCATGAGATCGGAAGAGCACACGTCTGAACTCCAGTCA
DNA 2: TGACTGGAGTTCAGACGTGTGCTCTTCCGATCTCATGACCTGGTCCTGCCAGAAGTTTCCTTAAGCAGTGCGTACTGAGCACTAGATAGC
RNA: AAUUUCUACUCUUGUAGAUAGGAAACUUCUGGCAGGACC
B2: GTTT (dsDNA)
DNA 1: GCTATCTAGTGCTCAGTACGCACTGGTTTAGGAAACTTCTGGCAGGACCAGGTCATGAGATCGGAAGAGCACACGTCTGAACTCCAGTCA
DNA 2: TGACTGGAGTTCAGACGTGTGCTCTTCCGATCTCATGACCTGGTCCTGCCAGAAGTTTCCTAAACCAGTGCGTACTGAGCACTAGATAGC
RNA: AAUUUCUACUCUUGUAGAUAGGAAACUUCUGGCAGGACC
B3: TCTA (dsDNA)
DNA 1: GCTATCTAGTGCTCAGTACGCACTGTCTAAGGAAACTTCTGGCAGGACCAGGTCATGAGATCGGAAGAGCACACGTCTGAACTCCAGTCA
DNA 2: TGACTGGAGTTCAGACGTGTGCTCTTCCGATCTCATGACCTGGTCCTGCCAGAAGTTTCCTTAGACAGTGCGTACTGAGCACTAGATAGC
RNA: AAUUUCUACUCUUGUAGAUAGGAAACUUCUGGCAGGACC
B4: TATC (dsDNA)
DNA 1: GCTATCTAGTGCTCAGTACGCACTGTATCAGGAAACTTCTGGCAGGACCAGGTCATGAGATCGGAAGAGCACACGTCTGAACTCCAGTCA
DNA 2: TGACTGGAGTTCAGACGTGTGCTCTTCCGATCTCATGACCTGGTCCTGCCAGAAGTTTCCTGATACAGTGCGTACTGAGCACTAGATAGC
RNA: AAUUUCUACUCUUGUAGAUAGGAAACUUCUGGCAGGACC
B5: GTTA (dsDNA)
DNA 1: GCTATCTAGTGCTCAGTACGCACTGGTTAAGGAAACTTCTGGCAGGACCAGGTCATGAGATCGGAAGAGCACACGTCTGAACTCCAGTCA
DNA 2: TGACTGGAGTTCAGACGTGTGCTCTTCCGATCTCATGACCTGGTCCTGCCAGAAGTTTCCTTAACCAGTGCGTACTGAGCACTAGATAGC
RNA: AAUUUCUACUCUUGUAGAUAGGAAACUUCUGGCAGGACC
B6: GTTC (dsDNA)
DNA 1: GCTATCTAGTGCTCAGTACGCACTGGTTCAGGAAACTTCTGGCAGGACCAGGTCATGAGATCGGAAGAGCACACGTCTGAACTCCAGTCA
DNA 2: TGACTGGAGTTCAGACGTGTGCTCTTCCGATCTCATGACCTGGTCCTGCCAGAAGTTTCCTGAACCAGTGCGTACTGAGCACTAGATAGC
RNA: AAUUUCUACUCUUGUAGAUAGGAAACUUCUGGCAGGACC
B7: TATA (dsDNA)
DNA 1: GCTATCTAGTGCTCAGTACGCACTGTATAAGGAAACTTCTGGCAGGACCAGGTCATGAGATCGGAAGAGCACACGTCTGAACTCCAGTCA
DNA 2: TGACTGGAGTTCAGACGTGTGCTCTTCCGATCTCATGACCTGGTCCTGCCAGAAGTTTCCTTATACAGTGCGTACTGAGCACTAGATAGC
RNA: AAUUUCUACUCUUGUAGAUAGGAAACUUCUGGCAGGACC
B8: GTTG (dsDNA)
DNA 1: GCTATCTAGTGCTCAGTACGCACTGGTTGAGGAAACTTCTGGCAGGACCAGGTCATGAGATCGGAAGAGCACACGTCTGAACTCCAGTCA
DNA 2: TGACTGGAGTTCAGACGTGTGCTCTTCCGATCTCATGACCTGGTCCTGCCAGAAGTTTCCTCAACCAGTGCGTACTGAGCACTAGATAGC
RNA: AAUUUCUACUCUUGUAGAUAGGAAACUUCUGGCAGGACC
B9: TATG (dsDNA)
DNA 1: GCTATCTAGTGCTCAGTACGCACTGTATGAGGAAACTTCTGGCAGGACCAGGTCATGAGATCGGAAGAGCACACGTCTGAACTCCAGTCA
DNA 2: TGACTGGAGTTCAGACGTGTGCTCTTCCGATCTCATGACCTGGTCCTGCCAGAAGTTTCCTCATACAGTGCGTACTGAGCACTAGATAGC
RNA: AAUUUCUACUCUUGUAGAUAGGAAACUUCUGGCAGGACC
B10: CTTT (dsDNA)
DNA 1: GCTATCTAGTGCTCAGTACGCACTGCTTTAGGAAACTTCTGGCAGGACCAGGTCATGAGATCGGAAGAGCACACGTCTGAACTCCAGTCA
DNA 2: TGACTGGAGTTCAGACGTGTGCTCTTCCGATCTCATGACCTGGTCCTGCCAGAAGTTTCCTAAAGCAGTGCGTACTGAGCACTAGATAGC
RNA: AAUUUCUACUCUUGUAGAUAGGAAACUUCUGGCAGGACC
B11: CTTC (dsDNA)
DNA 1: GCTATCTAGTGCTCAGTACGCACTGCTTCAGGAAACTTCTGGCAGGACCAGGTCATGAGATCGGAAGAGCACACGTCTGAACTCCAGTCA
DNA 2: TGACTGGAGTTCAGACGTGTGCTCTTCCGATCTCATGACCTGGTCCTGCCAGAAGTTTCCTGAAGCAGTGCGTACTGAGCACTAGATAGC
RNA: AAUUUCUACUCUUGUAGAUAGGAAACUUCUGGCAGGACC
B12: TCCC (dsDNA)
DNA 1: GCTATCTAGTGCTCAGTACGCACTGTCCCAGGAAACTTCTGGCAGGACCAGGTCATGAGATCGGAAGAGCACACGTCTGAACTCCAGTCA
DNA 2: TGACTGGAGTTCAGACGTGTGCTCTTCCGATCTCATGACCTGGTCCTGCCAGAAGTTTCCTGGGACAGTGCGTACTGAGCACTAGATAGC
RNA: AAUUUCUACUCUUGUAGAUAGGAAACUUCUGGCAGGACC
B13: CTTG (dsDNA)
DNA 1: GCTATCTAGTGCTCAGTACGCACTGCTTGAGGAAACTTCTGGCAGGACCAGGTCATGAGATCGGAAGAGCACACGTCTGAACTCCAGTCA
DNA 2: TGACTGGAGTTCAGACGTGTGCTCTTCCGATCTCATGACCTGGTCCTGCCAGAAGTTTCCTCAAGCAGTGCGTACTGAGCACTAGATAGC
RNA: AAUUUCUACUCUUGUAGAUAGGAAACUUCUGGCAGGACC

The binders below were run against dAsCas12a WT (Acidaminococcus sp., UniProt U2UMQ6 1-1307, D908A;E993A;D1235A) (assay: Spec-seq (native PAGE EMSA with sequencing of bound and unbound); 25 mM Tris-HCl pH 7.4, 150 mM KCl, 5 mM MgCl2, 10% glycerol, 1 mM DTT, 40 ng/uL salmon sperm DNA; 400 nM Cas12a, 480 nM crRNA, 50 nM library, 37 C 1 h; native P; high values mean tight binding). Settings: not given.

| Binder | binding signal |
| --- | --- |
| B1 | -6.66 lnKA |
| B2 | -8.41 lnKA |
| B3 | -6.18 lnKA |
| B4 | -8.56 lnKA |
| B5 | -6.86 lnKA |
| B6 | -7.08 lnKA |
| B7 | -8 lnKA |
| B8 | -7.73 lnKA |
| B9 | -9 lnKA |
| B10 | -8.63 lnKA |
| B11 | -6.68 lnKA |
| B12 | -8.69 lnKA |
| B13 | -7.38 lnKA |

These binders were tested against dAsCas12a Ultra (Acidaminococcus sp., UniProt U2UMQ6 1-1307, M537R;F870L;D908A;E993A;D1235A) (assay: Spec-seq (native PAGE EMSA with sequencing of bound and unbound); 25 mM Tris-HCl pH 7.4, 150 mM KCl, 5 mM MgCl2, 10% glycerol, 1 mM DTT, 40 ng/uL salmon sperm DNA; 400 nM Cas12a, 480 nM crRNA, 50 nM library, 37 C 1 h; native PAGE at room temperature; high values mean tight binding). Settings: protein: recombinant.

| Binder | binding signal |
| --- | --- |
| B1 | -4.22 lnKA |
| B2 | -7.18 lnKA |
| B3 | -3.71 lnKA |
| B4 | -7.72 lnKA |
| B5 | -4.67 lnKA |
| B6 | -4.74 lnKA |
| B7 | -7.14 lnKA |
| B8 | -5.6 lnKA |
| B9 | -8.06 lnKA |
| B10 | -7.25 lnKA |
| B11 | -4.32 lnKA |
| B12 | -6.14 lnKA |
| B13 | -5.08 lnKA |

Each binder was assayed against dAsCas12a E174R (Acidaminococcus sp., UniProt U2UMQ6 1-1307, E174R;D908A;E993A;D1235A) in the same assay as above. Settings: protein: recombinant.

| Binder | binding signal |
| --- | --- |
| B1 | -2.38 lnKA |
| B2 | -6.98 lnKA |
| B3 | -2.54 lnKA |
| B4 | -6.33 lnKA |
| B5 | -3 lnKA |
| B6 | -4.51 lnKA |
| B7 | -4.71 lnKA |
| B8 | -5.33 lnKA |
| B9 | -6.65 lnKA |
| B10 | -6.84 lnKA |
| B11 | -3.79 lnKA |
| B12 | -6.06 lnKA |
| B13 | -4.65 lnKA |

What follows are binders tested against dAsCas12a S542R (Acidaminococcus sp., UniProt U2UMQ6 1-1307, S542R;D908A;E993A;D1235A) in the same assay as above. Settings: protein: recombinant.

| Binder | binding signal |
| --- | --- |
| B1 | -4.07 lnKA |
| B2 | -7.04 lnKA |
| B3 | -4.59 lnKA |
| B4 | -7.21 lnKA |
| B5 | -4.46 lnKA |
| B6 | -4.83 lnKA |
| B7 | -6.54 lnKA |
| B8 | -5.32 lnKA |
| B9 | -7.42 lnKA |
| B10 | -7.35 lnKA |
| B11 | -4.75 lnKA |
| B12 | -1.93 lnKA |
| B13 | -5.07 lnKA |

What follows are binders tested against dAsCas12a K548R (Acidaminococcus sp., UniProt U2UMQ6 1-1307, K548R;D908A;E993A;D1235A) in the same assay as above. Settings: protein: recombinant.

| Binder | binding signal |
| --- | --- |
| B1 | -5.75 lnKA |
| B2 | -8.38 lnKA |
| B3 | -8.57 lnKA |
| B4 | -6.57 lnKA |
| B5 | -6 lnKA |
| B6 | -5.84 lnKA |
| B7 | -6.91 lnKA |
| B8 | -6.8 lnKA |
| B9 | -7.66 lnKA |
| B10 | -8.41 lnKA |
| B11 | -5.73 lnKA |
| B13 | -6.66 lnKA |

The binders below were run against d-enCas12a (Acidaminococcus sp., UniProt U2UMQ6 1-1307, E174R;S542R;K548R;D908A;E993A;D1235A) in the same assay as above. Settings: protein: recombinant.

| Binder | binding signal |
| --- | --- |
| B1 | -0.581 lnKA |
| B2 | -2.65 lnKA |
| B3 | -3.31 lnKA |
| B4 | -0.993 lnKA |
| B5 | -0.547 lnKA |
| B6 | -0.632 lnKA |
| B7 | -0.769 lnKA |
| B8 | -1.41 lnKA |
| B9 | -1.93 lnKA |
| B10 | -2.97 lnKA |
| B11 | -0.728 lnKA |
| B12 | -0.958 lnKA |
| B13 | -1.7 lnKA |

Each binder was assayed against d-enCas12a-Ultra (Acidaminococcus sp., UniProt U2UMQ6 1-1307, E174R;S542R;K548R;M537R;F870L;D908A;E993A;D1235A) in the same assay as above. Settings: protein: recombinant.

| Binder | binding signal |
| --- | --- |
| B1 | -0.177 lnKA |
| B2 | -0.552 lnKA |
| B3 | -0.837 lnKA |
| B4 | -0.399 lnKA |
| B5 | -0.184 lnKA |
| B6 | -0.198 lnKA |
| B7 | -0.324 lnKA |
| B8 | -0.361 lnKA |
| B9 | -0.687 lnKA |
| B10 | -0.647 lnKA |
| B11 | -0.217 lnKA |
| B12 | -0.245 lnKA |
| B13 | -0.41 lnKA |
